Data as given in PubChem BioAssay (NCI).
This is part of a sample that, as a whole, favours compounds with a hit. Of some 79,000 tested, about 15% had one in any assay. Unmarked numbers belong to inactive results. Active and inactive are the calls of the source. No stated cut-off is given here; in the data, active means growth inhibition above about 70%; inactive means the rest.

assay: NCI Yeast Anticancer Drug Screen. Data for the rad52 strain (AID 147);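 further: 0% = growth of vehicle-treated control cultures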; settings: S. cerevisiae rad52 mutant growth inhibition; at 33.0 µM; stronger effect = higher value
How it was run: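 Measured: yeast growth inhibition. System: strain with a defined DNA damage repair alteration. Reference: vehicle-treated control cultures.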

Row | SMILES | growth inhibition
1 | O=P(NC1CCCCC1)(OCc1ccccc1)OCc1ccccc1 | 26%
2 | COc1oc(C(=O)NC2CCCCC2)c(-c2ccc(Cl)cc2)c1S(=O)(=O)c1ccccc1 | 87% (active)
3 | CCOc1ccc(NC(=O)C2=C(C)NC(C)=C(C(=O)Nc3ccc(OCC)cc3)C2c2cccc([N+](=O)[O-])c2)cc1 | 49%
4 | CC1(C)CC(=O)C(/C=N/c2nc(-c3ccccc3)cs2)=C(O)C1 | 41%
5 | COc1nc2c(c(=O)n1C)N=C(c1ccccc1)[C@H](C(CC(=O)c1ccccc1)c1ccccc1)C(c1ccccc1)N2 (stereo not given in full) | 31%
6 | Nc1ncnc2c1ncn2C1OC(CO)CC1O (stereo not given) | 71% (active)
7 | CCOC(=O)C1N=[N+](c2ccccc2)C(=O)/C1=C\n1c(=S)[nH]c2ccc([N+](=O)[O-])cc21 (stereo not given) | 0%
8 | CNC(=O)OCc1c(COC(=O)NC)c2n(c1C)-c1ccc(OC)cc1CCC2 | 96% (active)
9 | Cc1ccc(CC2(OCCN(C)C)CCC(C(C)(C)C)CC2)cc1 (stereo not given) | 37%
10 | CCCC/C=C/C(C)(C(=O)OCC)C(=O)OCC | 4%
11 | O=C(/C=C(/c1ccccc1)N1CCCCC1)c1ccccc1 | 13%
12 | CCc1nc2ccc(NCCN(C)C)c3c(=O)c4ccccc4n1c23 | 81% (active)
13 | Cc1sc2ccc3ccccc3c2[n+]1C | 3%
14 | COc1c(O)c(C=O)c(Br)c(C=O)c1O | 49%
15 | Cc1ccc(Cl)cc1NC(=O)OCCN(C)C(=O)Nc1cc(Cl)ccc1C | -21%

same assay, conditions: S. cerevisiae rad52 mutant growth inhibition; at 100.0 µM; stronger effect = higher value

Row | SMILES | growth inhibition
16 | O=P(NC1CCCCC1)(OCc1ccccc1)OCc1ccccc1 | 26%
17 | COc1oc(C(=O)NC2CCCCC2)c(-c2ccc(Cl)cc2)c1S(=O)(=O)c1ccccc1 | 84% (active)
18 | CCOc1ccc(NC(=O)C2=C(C)NC(C)=C(C(=O)Nc3ccc(OCC)cc3)C2c2cccc([N+](=O)[O-])c2)cc1 | 82% (active)
19 | CC1(C)CC(=O)C(/C=N/c2nc(-c3ccccc3)cs2)=C(O)C1 | 84% (active)
20 | COc1nc2c(c(=O)n1C)N=C(c1ccccc1)[C@H](C(CC(=O)c1ccccc1)c1ccccc1)C(c1ccccc1)N2 (stereo not given in full) | 60%
21 | Nc1ncnc2c1ncn2C1OC(CO)CC1O (stereo not given) | 91% (active)
22 | CCOC(=O)C1N=[N+](c2ccccc2)C(=O)/C1=C\n1c(=S)[nH]c2ccc([N+](=O)[O-])cc21 (stereo not given) | 9%
23 | CNC(=O)OCc1c(COC(=O)NC)c2n(c1C)-c1ccc(OC)cc1CCC2 | 99% (active)
24 | Cc1ccc(CC2(OCCN(C)C)CCC(C(C)(C)C)CC2)cc1 (stereo not given) | 98% (active)
25 | CCCC/C=C/C(C)(C(=O)OCC)C(=O)OCC | 22%
26 | O=C(/C=C(/c1ccccc1)N1CCCCC1)c1ccccc1 | 98% (active)
27 | CCc1nc2ccc(NCCN(C)C)c3c(=O)c4ccccc4n1c23 | 85% (active)
28 | Cc1sc2ccc3ccccc3c2[n+]1C | 94% (active)
29 | COc1c(O)c(C=O)c(Br)c(C=O)c1O | 91% (active)
30 | Cc1ccc(Cl)cc1NC(=O)OCCN(C)C(=O)Nc1cc(Cl)ccc1C | -1%
